# Cycloheximide cs = Cycloheximide Counterscreen for Small Molecule Inhibitors of Shiga Toxin | cell reporter, cycloheximide protein synthesis inhibition counterscreen | max response, % | 300,000 tested, 12% active | AID 2314, 2010; in the data active = max response mostly above about 13%, no sharp cut-off; inactive = mostly below about 14%; also: read at 38.3 µM for the half of the compounds with a filed dose
# NS1 function inh = qHTS Assay for Inhibitors of Influenza NS1 Protein Function; Potency, µM (top dose mostly 46.1 µM); 270,000 tested, 0.4% active; AID 2326, 2010; calls by dose curve; also: actives are rising curves; nearly all actives have a fitted effect of over 50% in size
#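 S. cerevisiae expressing influenza A NS1, grown in glucose, washed, then diluted 1:100 into pH 6.0 -URA galactose medium with 23 nl compound. Growth recovery read as OD600; NS1-free strain serves as control.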
# Pf growth 96h = Primary qHTS for delayed death inhibitors of the malarial parasite plastid, 96 hour incubation. P. falciparum luciferase reporter growth, 96 h. 320,000 tested, 6.9% active. Potency, µM (series often up to 28.7 µM), usual class: inhibitors
#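 Plates of compound plus infected erythrocytes (2% hematocrit, 0.05% parasitemia final) incubate 96 hours, 37 C, 5% CO2. Detection reagent added; reduced luminescence from the parasites' luciferase reporter flags inhibition.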
# Shiga toxin inh = A qHTS for Small Molecule Inhibitors of Shiga Toxin. inhibition, % at 38.7 µM. 290,000 tested, 9.2% active. Vero cells, Shiga toxin protein synthesis inhibition reporter; in the data active = inhibition mostly above about 28%, no sharp cut-off; inactive = mostly below about 43%
# SARS PLP yeast = qHTS of Yeast-based Assay for SARS-CoV PLP. S. cerevisiae expressing SARS-CoV PLpro, growth rescue. Potency, µM (highest dose often 32.9 µM), usual class: activators. 330,000 tested, 0.19% active. AID 485353, 2010; calls by dose curve; also: nearly all actives have a fitted effect of over 55% in size
# Pf growth 48h = Primary qHTS for delayed death inhibitors of the malarial parasite plastid, 48 hour incubation; P. falciparum luciferase growth in erythrocytes, 48 h; Potency, µM (top dose mostly 28.7 µM), usual class: inhibitors; 310,000 tested, 5.9% active
#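 A one-generation exposure of luciferase-tagged malaria parasites in RPMI 1640/Albumax erythrocyte culture, 37 C and 5% CO2. Inhibition is inferred from decreased luminescence after adding detection reagent.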
# Hits are given with their value; . = inactive; ? = inconclusive; / = no result given; ! = a repeat was not active; [ ] = dose if it differs, or a comment. A selection: hits, their analogues and other compounds. The true share with any hit is near 21%. Unless noted, calls follow the shape of the dose curve; as a rule, active = well fitted inhibition curve with a large enough effect; inconclusive = small, poorly fitted or top-dose-only effect, or another doubt; inactive = no such curve, though single readings can be large or run the other way.
SMILES,Cycloheximide cs,NS1 function inh,Pf growth 96h,Shiga toxin inh,SARS PLP yeast,Pf growth 48h
Cc1cccc2nc(CSc3nc4[nH]ncc4c(=O)n3-c3ccccc3Cl)cc(=O)n12,14,.,9.3µM,.,.,9.3µM
COc1ccc(NC(=O)CSc2nc3ccc(OC)cc3[nH]2)cc1,.,.,.,.,.,.
COc1ccc(OC)c(NC(=O)CN2C(=O)COc3ccc(C)cc32)c1,.,.,?,.,.,?
Cc1cccc(NC(=O)N2CCC(NC(=O)c3ccccc3C)CC2)c1,.,.,.,.,.,.
Cc1ccc(N2C(=O)SC(Cc3ccccc3)C2=O)cc1 (stereo not given),14,.,.,42,.,.
COc1ccc(S(=O)(=O)N2CCN(C(=O)c3cc4c(s3)CCC4)CC2)cc1,/,/,/,/,.,/
CCOC(=O)c1c(NC(=O)CSc2nc3ccc(OC)cc3[nH]2)sc2c1CC(C)(C)NC2(C)C,/,/,5.9µM,/,.,?
CCOc1ccc(NC(=O)C2CCN(S(=O)(=O)c3ccc4c(c3)C(C)(C)C(=O)N4C)CC2)cc1,.,.,.,.,.,.
COc1ccc(N2CCCn3c2nc2c3c(=O)n(Cc3ccc(C)cc3)c(=O)n2C)c(OC)c1,.,/,.,.,.,9.3µM
Cc1ccc(NC(=S)NC(=O)c2c(-c3ccccc3Cl)noc2C)cc1,.,.,?,.,.,10µM
O=C(CCC(=O)N1CCN(c2ccc(O)cc2)CC1)c1ccc(Br)cc1,.,.,9.3µM,.,.,.
O=C1C2CCN(CC2)[C@@H]1Cc1ccc2ccccc2c1O,33,.,.,40,.,.
NC(CCC(=O)NCS(=O)(=O)O)C(=O)O (stereo not given),/,.,/,/,/,/
O=S(=O)(c1ccc2c(c1)OCCO2)N1CCN(S(=O)(=O)c2c(F)ccc(O)c2F)CC1,.,/,/,.,/,/
C=CCn1c(P(=O)(O)c2ccccc2)nc2ccccc21,.,.,?,.,.,.
COc1ccc(/C=N/NC(=O)Cc2ccc(Cl)cc2)cc1OC,.,/,?,.,.,.
O=C(CNC(=O)c1cccc([N+](=O)[O-])c1)NC1CCCc2ccccc21 (stereo not given),/,/,?,/,.,.
COc1ccccc1NC(=O)Nc1nc(CC(=O)NC2CCCC2)cs1,/,/,?,/,.,?
CC(=O)c1ccc(N/C=C\C(=O)c2ccc(C)cc2)cc1,53.5,.,.,111.9,.,.
CNC(=O)c1cc2c(-c3ccccc3)nn(C)c2s1,.,.,.,.,.,.[0.00184 µM]
S=C1NCN(Cc2ccco2)CN1,.,.,.,.,.,.
Cc1ccnc(NC(=O)c2cc3ccccc3oc2=O)c1,27,.,.,122,.,.
CCOc1ccc(C2=C/C(=C/c3cccnc3)C(=O)O2)cc1,.,.,?,.,.,.
CCN(CC)c1ccc(/C=N/N2CCN(Cc3ccccc3)CC2)cc1,.,/,.,.,.,.
Cc1cc(O)c2ccccc2c1O,/,/,8.49µM,/,/,.
SMILES,Cycloheximide cs,NS1 function inh,Pf growth 96h,Shiga toxin inh,SARS PLP yeast,Pf growth 48h
Cn1c(=O)c2[nH]c(CCCCc3nc4c([nH]3)c(=O)n(C)c(=S)n4C)nc2n(C)c1=S,/,.,/,/,/,/
Cc1cccc(C(=O)Nc2ccc(N3CCC(CCN4CCOCC4)CC3)c(C(=O)O)c2)c1,/,/,.,/,.,.
CCOC(=O)CN1C(=O)/C(=C/c2cccc(Br)c2)Oc2ccccc21,.,.,.,.,.,?
Cc1noc(C)c1CSc1nnc(C)c(=O)[nH]1,.,.,.,.,.,.
CCCCCN1CC(O)=C(c2nc3ccccc3[nH]2)C1=N,35.9,/,.,.,.,.
Cc1ccccc1OCCC(=O)Nc1ccccc1C(=O)NC1CC1,/,/,.,/,.,?
COc1cc2c(cc1O)CC[C@@H]1[C@@H]2CC[C@]2(C)[C@@H](O)CC[C@@H]12,.,.,/,.,.,/
COc1ccc(N2CCN(C(=O)CSc3ncccc3-c3nc4ccccc4[nH]3)CC2)cc1,21.0,.,?,.,.,.
O=c1c(Cl)c(NCc2ccc(F)cc2)cnn1C12CC3CC(CC(C3)C1)C2,.,.,.,.,.,13.1µM
CNS(=O)(=O)c1cccc(C(=O)OCC(=O)Nc2sc3c(c2C#N)CCCCC3)c1,26,.,.,44,.,.
COc1ccc(-n2nc(C(=O)NCC(=O)Nc3cccc(Cl)c3)c3ccccc3c2=O)cc1,.,?,12µM,.,.,9.3µM
COc1cccc(-n2nnnc2SCC(=O)Nc2ccc3c(c2)OCCO3)c1,.,.,.,.,.,/
CC(=O)Oc1cccc(C)c1,75!,/,.,183!,/,.
CC1CCCCC1NC(=O)c1cncc(Br)c1 (stereo not given),.,.,.,.,.,/
O=C(Nc1ccc(Cl)cc1)c1ccc2c(c1)OCO2,30,.,/,49,.,.
COc1ccc(OCC(O)CNC(=O)c2sccc2Cl)cc1 (stereo not given),19.7,.,.,.,.,.
OC[C@@H]1[C@@H](O)[C@H](O)[C@H]2[C@@H](O)CCN21,.,/,/,.,/,/
C/C(=N\NC(=O)c1cc(C)oc1C)c1ccc(N2CCOCC2)cc1,37,/,.,54,.,.
COc1ccc2nc(SCC(=O)NCc3ccc(OC)c(OC)c3)[nH]c2c1,.,.,.,.,.,.
O=C(NCCc1c[nH]c2ccccc12)c1ccccc1,38.8,.,.,93.6,.,.
CCOC(=O)c1sc(NC(=O)Nc2cccc(Cl)c2)cc1C,62,.,?,108,.,.
CC1CCCN(C(=O)C2CCN(S(=O)(=O)c3cccc4nonc34)CC2)C1 (stereo not given),.,.,.,.,.,.
CCN1C(=O)C(CC(=O)Nc2ccc(OC)cc2)N(Cc2ccc(OC)c(OC)c2)C1=S (stereo not given),.,.,?,.,.,10µM
COc1ccc(-c2coc3cc(OC)cc(O)c3c2=O)cc1,51.9,.,.,50.7,.,.
Cc1ccc(NC(=O)/C=C/c2cccs2)c([N+](=O)[O-])c1,41,.,.,63,.,.
CC1CCCC(NC(=S)NC(=O)c2cncc(Br)c2)C1C (stereo not given),.,.,.,.,?,13.1µM
O=C(NCc1cc(C(F)(F)F)cc(C(F)(F)F)c1)C1CC(c2c(Cl)cccc2Cl)=NO1 (stereo not given),.,.,?,.,?,.

# High-throughput results deposited in PubChem BioAssay by National Center for Advancing Translational Sciences (NCATS).
